Test results reported in PubChem BioAssay AID1159580 (chemical genetic matrix, 2015).
Screen size: about 5,500 compounds; about 2,000 (36%) were called active. Not shown: some 18% with an inconclusive outcome. Cut-off read from the data, not from the text of the source: active = normalized growth mostly below about 0.91 (no sharp cut-off); inconclusive = no clear call, values can overlap the other calls; inactive = mostly above about 0.92. This is one part of the list.

Assay: chemical genetic growth profiling, strain panel (AID 1159580);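 note: tested at 20 µM; growth read once vehicle control cultures reached saturation at 30 °C; 1 = growth at the plate median or of vehicle wells; lower values mean less growth of the strain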
Conditions: growth OD
[1] = S. cerevisiae deletion strains, locus YDL101C, strain DUN1, active compounds read low
[2] = S. cerevisiae deletion strains, locus YHR030C, strain SLT2, active compounds read low
[3] = S. cerevisiae deletion strains, locus YAL013W, strain DEP1, active compounds read low
[4] = S. cerevisiae deletion strains, locus YBR229C, strain ROT2, active compounds read low
[5] = S. cerevisiae deletion strains, locus YCL061C, strain MRC1, active compounds read low
[6] = S. cerevisiae deletion strains, locus YDR150W, strain NUM1, active compounds read low
[7] = S. cerevisiae deletion strains, locus YEL061C, strain CIN8, active compounds read low
[8] = S. cerevisiae deletion strains, locus YGR078C, strain PAC10, active compounds read low
[9] = S. cerevisiae deletion strains, locus YHR087W, strain rtc3, active compounds read low
[10] = S. cerevisiae deletion strains, locus YJR043C, strain POL32, active compounds read low
[11] = S. cerevisiae deletion strains, locus YJR075W, strain HOC1, active compounds read low
[12] = S. cerevisiae deletion strains, locus YLR039C, strain RIC1, active compounds read low
[13] = S. cerevisiae deletion strains, locus YLR058C, strain SHM2 (second series), active compounds read low
[14] = S. cerevisiae deletion strains, locus YLR085C, strain ARP6, active compounds read low
[15] = S. cerevisiae deletion strains, locus YLR262C, strain YPT6, active compounds read low
[16] = S. cerevisiae deletion strains, locus YML094W, strain GIM5, active compounds read low
[17] = S. cerevisiae deletion strains, locus YMR219W, strain ESC1, active compounds read low
[18] = S. cerevisiae deletion strains, locus YMR263W, strain SAP30, active compounds read low
[19] = S. cerevisiae deletion strains, locus YNL153C, strain GIM3, active compounds read low
[20] = S. cerevisiae deletion strains, locus YNL298W, strain CLA4 (second series), active compounds read low
[21] = S. cerevisiae deletion strains, locus YNL322C, strain KRE1, active compounds read low
[22] = S. cerevisiae deletion strains, locus YNR030W, strain Alg12, active compounds read low
[23] = S. cerevisiae deletion strains, locus YPL241C, strain CIN2, active compounds read low
[24] = S. cerevisiae deletion strains, locus YPR135W, strain CTF4, active compounds read low

Measured: normalized growth

S=C(Nc1ccc(Cl)cc1)SCc1c(Cl)cccc1Cl
inactive: S. cerevisiae deletion strains, locus YAR019C, strain CDC15, active compounds read low 0.976 | S. cerevisiae deletion strains, locus YBL105C, strain PKC1, active compounds read low 0.984 | S. cerevisiae deletion strains, locus YBR135W, strain CKS1, active compounds read low 0.977 | S. cerevisiae deletion strains, locus YBR136W, strain MEC1, active compounds read low 0.996 | S. cerevisiae deletion strains, locus YBR160W, strain CDC28, active compounds read low 0.987 | S. cerevisiae deletion strains, locus YDL017W, strain CDC7, active compounds read low 0.984 | S. cerevisiae deletion strains, locus YDL028C, strain MPS1, active compounds read low 0.985 | [1] 0.993 | S. cerevisiae deletion strains, locus YDL108W, strain KIN28, active compounds read low 0.997 | S. cerevisiae deletion strains, locus YDL132W, strain cdc53, active compounds read low 0.979 | S. cerevisiae deletion strains, locus YDL214C, strain PRR2, active compounds read low 0.96 | S. cerevisiae deletion strains, locus YDR052C, strain DBF4, active compounds read low 0.989 | S. cerevisiae deletion strains, locus YDR054C, strain cdc34, active compounds read low 0.978 | S. cerevisiae deletion strains, locus YDR226W, strain ADK1, active compounds read low 0.983 | S. cerevisiae deletion strains, locus YDR477W, strain SNF1, active compounds read low 0.95 | S. cerevisiae deletion strains, locus YER123W, strain YCK3, active compounds read low 0.973 | S. cerevisiae deletion strains, locus YER133W, strain GLC7, active compounds read low 0.915 | S. cerevisiae deletion strains, locus YFL009W, strain cdc4, active compounds read low 0.977 | S. cerevisiae deletion strains, locus YFL029C, strain CAK1, active compounds read low 0.974 | S. cerevisiae deletion strains, locus YFR003C, strain YPI1, active compounds read low 0.984 | S. cerevisiae deletion strains, locus YFR019W, strain FAB1, active compounds read low 0.961 | S. cerevisiae deletion strains, locus YFR028C, strain CDC14, active compounds read low 0.971 | S. cerevisiae deletion strains, locus YGR040W, strain KSS1, active compounds read low 0.938 | S. cerevisiae deletion strains, locus YGR052W, strain FMP48, active compounds read low 1.06 | S. cerevisiae deletion strains, locus YGR092W, strain DBF2, active compounds read low 0.89 | [2] 0.996 | S. cerevisiae deletion strains, locus YHR079C, strain IRE1, active compounds read low 1.08 | S. cerevisiae deletion strains, locus YHR082C, strain KSP1, active compounds read low 1.03 | S. cerevisiae deletion strains, locus YHR205W, strain SCH9, active compounds read low 0.999 | S. cerevisiae deletion strains, locus YIL147C, strain SLN1, active compounds read low 0.992 | S. cerevisiae deletion strains, locus YJL095W, strain BCK1, active compounds read low 1.05 | S. cerevisiae deletion strains, locus YJL128C, strain PBS2, active compounds read low 0.967 | S. cerevisiae deletion strains, locus YJL157C, strain FAR1, active compounds read low 0.96 | S. cerevisiae deletion strains, locus YJR016C, strain ILV3, active compounds read low 0.973 | S. cerevisiae deletion strains, locus YJR066W, strain TOR1 (second series), active compounds read low 0.932 | S. cerevisiae deletion strains, locus YJR066W, strain TOR1, active compounds read low 1.02 | S. cerevisiae deletion strains, locus YKL048C, strain ELM1, active compounds read low 0.992 | S. cerevisiae deletion strains, locus YKL067W, strain YNK1, active compounds read low 0.972 | S. cerevisiae deletion strains, locus YKL101W, strain HSL1, active compounds read low 0.994 | S. cerevisiae deletion strains, locus YKL193C, strain SDS22, active compounds read low 0.978 | S. cerevisiae deletion strains, locus YKL203C, strain TOR2, active compounds read low 1.02 | S. cerevisiae deletion strains, locus YLR113W, strain HOG1, active compounds read low 1.09 | S. cerevisiae deletion strains, locus YLR133W, strain CKI1, active compounds read low 0.993 | S. cerevisiae deletion strains, locus YLR403W, strain SFP1, active compounds read low 0.95 | S. cerevisiae deletion strains, locus YML070W, strain DAK1, active compounds read low 0.957 | S. cerevisiae deletion strains, locus YMR001C, strain CDC5, active compounds read low 0.971 | S. cerevisiae deletion strains, locus YMR205C, strain PFK2 (second series), active compounds read low 0.987 | S. cerevisiae deletion strains, locus YMR277W, strain FCP1, active compounds read low 0.973 | S. cerevisiae deletion strains, locus YNL006W, strain LST8, active compounds read low 0.972 | S. cerevisiae deletion strains, locus YNL020C, strain ARK1, active compounds read low 0.983 | S. cerevisiae deletion strains, locus YNL161W, strain CBK1, active compounds read low 0.978 | S. cerevisiae deletion strains, locus YNL183C, strain NPR1, active compounds read low 1.03 | S. cerevisiae deletion strains, locus YNL207W, strain RIO2, active compounds read low 0.983 | S. cerevisiae deletion strains, locus YNL222W, strain SSU72, active compounds read low 0.976 | S. cerevisiae deletion strains, locus YNL307C, strain MCK1 (second series), active compounds read low 0.978 | S. cerevisiae deletion strains, locus YOL078W, strain AVO1, active compounds read low 0.979 | S. cerevisiae deletion strains, locus YOL136C, strain PFK27, active compounds read low 0.973 | S. cerevisiae deletion strains, locus YOR061W, strain CKA2, active compounds read low 0.955 | S. cerevisiae deletion strains, locus YOR119C, strain RIO1, active compounds read low 0.97 | S. cerevisiae deletion strains, locus YOR231W, strain MKK1, active compounds read low 1.06 | S. cerevisiae deletion strains, locus YOR329C, strain SCD5, active compounds read low 0.983 | S. cerevisiae deletion strains, locus YPL031C, strain PHO85, active compounds read low 0.956 | S. cerevisiae deletion strains, locus YPL153C, strain RAD53, active compounds read low 0.949 | S. cerevisiae deletion strains, locus YPL204W, strain HRR25, active compounds read low 0.939 | S. cerevisiae deletion strains, locus YPL209C, strain IPL1, active compounds read low 0.989 | S. cerevisiae deletion strains, locus YPL256C, strain CLN2, active compounds read low 1.08 | S. cerevisiae deletion strains, locus YPR025C, strain CCL1, active compounds read low 0.987 | S. cerevisiae deletion strains, locus YPR106W, strain ISR1, active compounds read low 0.994 | S. cerevisiae deletion strains, locus YPR111W, strain DBF20, active compounds read low 0.986 | S. cerevisiae deletion strains, strain NNK1, active compounds read low 0.999 | S. cerevisiae deletion strains, strain TSCII, active compounds read low 0.981

Cn1c(CSCC(=O)Nc2ccccc2)n[nH]c1=S
inactive: [3] 1.01 | [4] 1.01 | [5] 1.02 | [1] 1.02 | [6] 1.02 | [7] 1 | [8] 0.999 | [2] 1.09 | [9] 1.01 | [10] 1.02 | [11] 0.991 | [12] 1 | [13] 1 | [14] 0.966 | [15] 1.01 | [16] 0.994 | [17] 0.993 | [18] 1.02 | S. cerevisiae deletion strains, locus YNL128W, strain TEP1, active compounds read low 0.994 | [19] 1.02 | [20] 1.03 | [21] 0.99 | [22] 1 | S. cerevisiae deletion strains, locus YPL055C, strain LGE1, active compounds read low 1.03 | [23] 1 | [24] 1.07 | S. cerevisiae strains, strain wild type, active compounds read low 0.981

N#C/C(NCc1cccs1)=C(\C#N)NCc1c(F)cccc1Cl
inactive: [3] 0.958 | [4] 0.977 | [5] 0.97 | [1] 0.979 | [6] 0.899 | [7] 0.998 | [8] 0.973 | [2] 0.919 | [9] 0.991 | S. cerevisiae deletion strains, locus YJL187C, strain SWE1, active compounds read low 1 | [10] 0.988 | [11] 0.97 | [12] 0.939 | [13] 0.972 | [14] 0.957 | [15] 0.969 | [16] 0.964 | [17] 0.986 | [18] 0.947 | S. cerevisiae deletion strains, locus YMR307W, strain GAS1, active compounds read low 0.919 | [19] 0.993 | [20] 0.959 | [21] 0.969 | [22] 0.964 | S. cerevisiae deletion strains, locus YOL006C, strain TOP1, active compounds read low 1.01 | [23] 0.973 | [24] 0.962
